Experimental data taken from PubChem BioAssay AID1918990 (ICCB-Longwood Screening Facility, Harvard Medical School, 2023).
Among all 29,000 compounds or so, about 85 (0.3%) were called active. The sample as a whole holds a higher share of actives than the screen did. Unmarked numbers belong to inactive results.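 How the source made its calls: active means replicate mean overnight rise in green fluorescent reporter signal, 3 or more SD over negative controls; inactive means the rest.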

Assay: fixK promoter GFP reporter activation – B. multivorans, primary screen (AID 1918990)
Conditions: 18 h, stronger effect = higher value

Structure (SMILES) | z-score
Cn1c(=O)c2c(nc(SCC(=O)Nc3ccc(F)cc3)n2Cc2ccc(Cl)cc2)n(C)c1=O | -2.04
COC(=O)c1ccc(NC(=O)c2cccc3c2C(=O)N(C2CCCCC2)C3)cc1 | -0.11
CCOC(=O)c1ccc(NC(=O)CC2C(=O)N(c3cccc(OC)c3)C(=O)N2C2CCCCC2)cc1 (centres undefined) | -0.28
CCc1ccccc1N1CC(c2nc3ccccc3n2CCCCOc2ccccc2)CC1=O (centres undefined) | 5.94 (active)
CC(=O)N1CCCCC1C(=O)Nc1cccc(-n2cccn2)c1 (centres undefined) | -4.62
COc1ccc2c(c1)c(=O)c(S(=O)(=O)c1ccc(F)cc1)cn2CC(=O)Nc1ccc(C)cc1C | -1.75
COc1ccccc1Nc1cc(C(=O)NCCCN(C)C2CCCCC2)c2ccccc2n1 | -0.07
CN1CCCn2nc(C(=O)NCCCCc3ccccc3)cc2C1 | -1.24
Cc1ccc(C(=O)Nc2ccc3[nH]c(=O)c(=O)[nH]c3c2)cc1 | -0.29
COCCNC(=O)c1cc(-c2cccc(Cl)c2)on1 | 1.09
COc1ccc(OC)c(-c2nc(CN3CCNC(=O)CC3)c(C)o2)c1 | -1.03
Cn1c(C2CCN(C(=O)CSc3nnc(N)s3)CC2)nc2ccccc21 | 0.47
COc1ccccc1CNC(=O)CCn1c(=O)c2ccccc2n(CC(=O)Nc2cccc(Cl)c2)c1=O | 0.27
Cc1nc2nc(SCC(=O)N(Cc3ccccc3)C(C)C)nn2c(C)c1Cc1ccccc1Cl | -2.35
COc1cccc(OCCn2c(-c3ccc(Br)cc3)nc3ccccc3c2=O)c1 | -1.26
Cc1ccc(-n2nc(CO)c(C(=O)NCCc3ccccc3)n2)cc1 | -0.78
CCc1ccccc1NC(=O)N1CCC2(CC1)Oc1ccccc1C(=O)N2Cc1ccccc1F | -0.81
Cc1nc(SCCOc2ccc(Cl)cc2)[nH]c(=O)c1Cc1ccccc1 | -1.27
COC(=O)c1c(NC(=O)c2cc(=O)c3c(C)cc(C)cc3o2)sc2c1CCCC2 | -1.12
CCCNC(=O)CCn1nc(-c2ccccc2)c2ccccc2c1=O | -2.63
CC(C)c1ccc2oc(-c3cc(NC(=O)c4cccs4)ccc3Cl)nc2c1 | 0.16
c1ccc(-c2noc(CCn3ccnc3-c3cnsc3)n2)nc1 | 0.47
COc1cccc(OCc2cc(C(=O)N(C)Cc3nncn3C)n[nH]2)c1 | -1.49

Structure (SMILES) | z-score
COc1ccc(CNc2nc(-c3ccc(Cl)cc3)nn2S(=O)(=O)c2ccc(C)cc2)cc1 | -1.03
COc1ccc(-c2nc3ccccc3o2)cc1NC(=O)c1cc([N+](=O)[O-])ccc1N1CCOCC1 | -1.81
Cc1nn(-c2nc(-c3ccccc3)cc(C(F)(F)F)n2)c(C)c1Cl | -0.93
CC(=O)c1c(C)n(S(=O)(=O)c2ccc(Cl)cc2)c2ccc(NS(=O)(=O)c3ccc(Cl)cc3)cc12 | -0.71
CCOC(=O)C1CCCN(C(=O)Cn2ncc3c(C)n(Cc4ccc(F)cc4)c(C)c3c2=O)C1 (centres undefined) | 0.33
CCCCNC(=O)c1ccc2c(c1)NC(=O)C(C(C)C)N2 (centres undefined) | 0.08
Cc1ccc(NC(=O)NC(C)c2c(-n3cccc3)sc(C)c2C)c(C)c1 (centres undefined) | -1.6
CCOC(=O)c1ccc(N2C(=O)c3n[nH]c(C)c3C2c2ccc(O)c(OC)c2)cc1 (centres undefined) | -1.68
COc1cccc(CNC(=O)C2CCC(CNS(=O)(=O)c3cccs3)CC2)c1 (centres undefined) | -0.11
COc1cccc(NC(=O)C2CCN(c3cc(C)nc4c(-c5ccc(Cl)cc5)c(C)nn34)CC2)c1 | -0.45
COCCCCCC(=O)N1CC(O)C(Cc2cnccn2)C1 (centres undefined) | 0
COc1cccc(CNC(=O)CCC(=O)N2CC3CCCN3c3ccccc32)c1 (centres undefined) | -0.45
Cc1cccc(C)c1OCC(=O)NC(Cc1c[nH]c2ccccc12)C(=O)O (centres undefined) | 0.01
CCSC(C)C(=O)N1CCc2c(nc(-c3ccncc3)nc2N(C)C)C1 (centres undefined) | -1.6
CCC(=O)N1CCc2cc(S(=O)(=O)CCC(=O)N3CCN(c4ccccc4F)CC3)ccc21 | -1.64
CCC(=O)N1CCc2cc(S(=O)(=O)NC(Cc3ccccc3)C(=O)NCc3ccccc3)ccc21 (centres undefined) | -1.81
COc1ccc(NC(=O)c2cnc(Nc3ccc(C)c(Cl)c3)c3ccccc23)cc1OC | 0.07
Nc1ccnc(N2CCCC(c3[nH]ncc3-c3ccc(F)cc3)C2)n1 (centres undefined) | -0.16
CCC(=O)N1CCc2cc(S(=O)(=O)NCCC(=O)Nc3cccc(C)c3C)ccc21 | -0.9
CN1C(=O)c2[nH]nc(-c3ccc(F)cc3)c2C1c1ccccn1 (centres undefined) | 0.33
CCOc1ccccc1NC(=O)Cn1c(=O)n(Cc2ccco2)c(=O)c2sc3ccccc3c21 | -1.53
Cc1ccc(C(=O)Nc2ccccc2F)cc1S(=O)(=O)N1CCOCC1 | -1.43
Cc1cccc(C(=O)N2CCC[C@@]3(CN(Cc4ncc(C)[nH]4)CCC3O)C2)c1 (some centres undefined) | 0.68

Structure (SMILES) | z-score
COc1cccc2c1C1(CCN(C(=O)c3ccccn3)CC1)OCC2 | 0.69
CC(C)S(=O)(=O)c1oc(-c2ccc(F)cc2)nc1S(=O)(=O)c1ccc(F)cc1 | -3.54
COc1ccc(C(=O)Nc2onc3c2CCCC3)cc1 | -2.06
CCCS(=O)(=O)c1c(Nc2ccccc2C)sc(C(=O)c2ccccc2)c1N | 0.44
CN1CCN(CC2(CNC(=O)CN(C)Cc3cccnc3)CC2)CC1 | -0.08
CNC(=O)c1cccc(NC(=O)CCCc2cccs2)c1C | -1.26
Cn1c(=O)c2sccc2n2c(CCC(=O)NCc3ccccc3Cl)nnc12 | -0.54
COC(=O)c1ccc(N2CCN(C(=O)c3csc(C)n3)CC2)cc1 | -0.55
CCCCOCC(=O)N1CCCC(c2ccn(CC(=O)O)n2)C1 (centres undefined) | -2.17
CCCN1CCN(CCCNC(=O)Cn2nc(CC)n3c(cc4occc43)c2=O)CC1 | 0.72
COc1cccc(CNC(=O)c2cc(=O)[nH]c3ccc(S(=O)(=O)N4CCCCC4)cc23)c1 | -0.5
CCOC(=O)c1c(NC(=O)/C(C#N)=C/c2ccccc2)sc2c1CCC2 | -0.67
CC(C)CC(=O)C1CCCN(C(=O)c2ccc(N3CCC(O)CC3)nc2)C1 (centres undefined) | 0.49
O=C(c1ccc2c(c1)N(Cc1ccc(Cl)cc1)C(=O)c1ccccc1S2(=O)=O)N1CCCCC1 | 0.84
CCOc1ccc(-c2cc3nc(C4CCN(C(=O)OC(C)(C)C)CC4)c(C(=O)Nc4cccc(CC)c4)cn3n2)cc1 | -0.21
CCC1CCCCN1S(=O)(=O)c1ccc(NC(=O)c2cc(=O)c3ccccc3o2)cc1 (centres undefined) | -1.59
CC(NC(=O)N1CCCN(C(=O)C(F)(F)F)CC1)c1ccc(Cl)cc1 (centres undefined) | 0.97
COc1cc(NS(=O)(=O)c2cccs2)cc(OC)c1 | -1.05
Cc1cccc2nc(-c3ccc(Cl)s3)c(Nc3ccc4c(c3)OCCO4)n12 | 0.38
Cc1ccc2oc3c(c(=O)c2c1)C(c1ccc(O)cc1)N(Cc1ccc2c(c1)OCO2)C3=O (centres undefined) | -1.07
COc1ccc(Cl)cc1NC(=O)NCC1CCN(Cc2ccccc2F)CC1 | -7.23
CCOc1ccc(-c2n[nH]c3c2C(c2ccccc2OC)N(c2ccc(Br)cc2)C3=O)cc1 (centres undefined) | -0.62
CCc1ccccc1NS(=O)(=O)c1ccc2nc(-c3ccccc3)[nH]c2c1 | -1.16

Structure (SMILES) | z-score
CSc1ncc(Cl)c(C(=O)Nc2ccc(S(=O)(=O)N3CCCC(C)C3)cc2)n1 (centres undefined) | 0
O=C(CSc1nc(-c2cccc(F)c2)[nH]c1-c1ccccc1)Nc1ccc2c(c1)OCO2 | -0.24
COCC1C(NS(=O)(=O)c2ccc(F)cc2C)C2CCOC21 (centres undefined) | -0.38
O=C(CSc1nnc(CNC(=O)c2ccccc2)n1-c1ccc(F)cc1)Nc1ccccc1F | -1.09
CCCOc1ccc(C2c3c(-c4ccccc4O)n[nH]c3C(=O)N2Cc2cccnc2)cc1 (centres undefined) | -1.98
CCOC(=O)c1cc2c(=O)n3ccccc3nc2n(CCCOC)c1=NC(=O)C(C)(C)Oc1ccc(Cl)cc1 | -0.51
Cc1ccc(Nc2c(-c3ccc(C)cc3)nc3cnccn23)cc1 | -1.25
COc1ccc(CNC(=O)Cc2coc3ccc(C(C)C)cc23)cc1 | -1.14
Cc1nc(N)ncc1C(=O)N(C)Cc1cn[nH]c1-c1ccccc1 | -0.18
CCn1cc(C(=O)N(C)Cc2ccccc2)c(=O)c2cc(S(=O)(=O)N3CCCCCC3)ccc21 | -2.08
Cc1ccc(N2CC(C(=O)Nc3ccc(N(C)C)cc3)CC2=O)cc1Cl (centres undefined) | 0.09
Cc1nn(C)c2c1C(NC(=O)c1cc(CC(C)C)on1)CCC2 (centres undefined) | -0.15
C=CCCC(=O)N1CCC[C@]2(C1)CN(C(=O)c1ccccc1CC)CCC2O (some centres undefined) | -0.53
COc1ccc(CCNCc2c(C(=O)O)c(C)n(Cc3cccc(C)c3)c2C)cc1OC | -1.27
CC(=O)N1CCN(Cc2cc(Cl)cc(Cl)c2)C2CS(=O)(=O)CC21 (centres undefined) | 1.37
Cc1ccc(C)c(Nc2nnc(-c3ccc(C)c(S(=O)(=O)N4CCCCC4)c3)c3ccccc23)c1 | -0.47
CCc1cc2c(cc(C(=O)OC)n2Cc2nc(-c3ccc(C)cc3)oc2C)s1 | -0.09
O=C(CSc1ccncc1)NC1CCOCC1Oc1cccc(F)c1 (centres undefined) | -0.58
Cc1cc(C)nc(CCNC(=O)N(Cc2ccncc2)CC2CCC(=O)N2)n1 (centres undefined) | 0.83
CC(NC(=O)CCN1CCN(C)CC1)c1cnn(-c2ccccc2)c1 (centres undefined) | 0.09
